Test results published in ChEMBL document CHEMBL3988442, “University of Dundee, Small-Polar-MMV Screening Library” (2021).

Each compound was assayed against T1, Aspartate--tRNA(Asp/Asn) ligase (Mycobacterium tuberculosis (strain ATCC 25618 / H37Rv)) (UniProt P9WFW3) (assay: Assay for Asp RNA synthetase-1 from Mycobacterium tuberculosis). Details: 30 µM.
T1 sequence (whole entry): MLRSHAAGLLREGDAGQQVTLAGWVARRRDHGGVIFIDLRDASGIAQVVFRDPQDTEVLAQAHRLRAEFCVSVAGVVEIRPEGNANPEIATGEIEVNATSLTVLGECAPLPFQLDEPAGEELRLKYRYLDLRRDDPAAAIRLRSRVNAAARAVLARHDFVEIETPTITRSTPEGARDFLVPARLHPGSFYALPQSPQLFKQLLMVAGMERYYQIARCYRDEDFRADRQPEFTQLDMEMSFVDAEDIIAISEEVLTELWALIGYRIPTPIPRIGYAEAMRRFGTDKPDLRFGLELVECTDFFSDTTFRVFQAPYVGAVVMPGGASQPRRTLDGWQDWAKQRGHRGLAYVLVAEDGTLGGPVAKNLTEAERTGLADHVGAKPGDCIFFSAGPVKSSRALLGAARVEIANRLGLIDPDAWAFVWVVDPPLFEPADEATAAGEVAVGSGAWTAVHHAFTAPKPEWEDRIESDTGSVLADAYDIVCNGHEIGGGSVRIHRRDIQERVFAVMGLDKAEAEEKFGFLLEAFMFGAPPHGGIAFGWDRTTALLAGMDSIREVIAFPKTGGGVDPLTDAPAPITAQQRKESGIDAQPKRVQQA
Assay type: functional
Parameters: scale not given: direction of the effect not stated beside the values
With `Cc1ccc(CN(C)CC(=O)NC2(C)CCS(=O)(=O)C2)cc1` (stereo not given) the Percent Effect was 1.84%.
Compound `CCC(C)NC(=O)N1CCCn2cnc(CO)c2C1` (stereo not given) has a Percent Effect of -2.9%.
Compound `CN1CCN(c2cc(CNC(=O)c3ccc(=O)n(C)c3)ccn2)CC1` has a Percent Effect of -4.9%.
For `COCCN1C[C@@H]2CN(c3ncccn3)C[C@@H]2C1=O`, the Percent Effect was 0.324%.
`c1cnnc(N2CCCC(NCc3nc(C4CC4)no3)C2)c1` (stereo not given) was tested, and the Percent Effect was 6.87%.
Work on `CCn1ccnc1-c1nc2cc(S(=O)(=O)N3CCCC3)ccc2n1C` yielded a Percent Effect of -4.2%.
With `O=C(c1ccnnc1)N1C[C@H](Oc2cccnc2)[C@H]2OCCC[C@H]21` the Percent Effect was 2.1%.
`O=C(CCN1CCCC1c1cccs1)N1CCc2sccc2C1` (stereo not given) was tested, and the Percent Effect was -0.954%.
`CCc1ncc2c(n1)CN(Cc1nc(C)c(C)o1)CC2` showed a Percent Effect of 0.259%.
`Cc1nc(C)n(C2CCCN(C(=O)c3csnn3)C2)n1` (stereo not given) was tested, and the Percent Effect was 9.97%.
With `O=C(CCc1cccs1)N1CCC(Nc2cccnn2)CC1` the Percent Effect was -2.47%.
`Cc1nc(N2CCCC2)nc2c1CCN(Cc1ccco1)CC2` gave a Percent Effect of 8.76%.
With `Cc1ccc(CNC(=O)CN2CCN(CC(O)c3ccco3)CC2)cc1` (stereo not given) the Percent Effect was -6.22%.
`CN(CCCc1cnn(C)c1)C(=O)C1CCOC1` (stereo not given) was tested, and the Percent Effect was 5.2%.
`Cn1c(C(F)(F)F)nn(CCNC(=O)CSCc2ccccc2)c1=O` was tested, and the Percent Effect was -5.63%.
`Cc1noc(Cl)c1CC(=O)N1CCCC(n2cccn2)C1` (stereo not given) was tested, and the Percent Effect was 2.08%.
For `CSCCCN1CCCC1c1noc(C)n1` (stereo not given), the Percent Effect was 1.68%.
`Cc1cc(CN2CCN(C(=O)NC(C)Cn3ccnc3)CC2)no1` (stereo not given) showed a Percent Effect of -1.75%.
Compound `CC(=O)c1cccc(OCCCC(=O)N(C)Cc2cccc(O)c2)c1` has a Percent Effect of -2.31%.
With `COCCNC(=O)[C@H]1CN(Cc2nccs2)C[C@H]2OCC[C@@H]12` the Percent Effect was -4.08%.
For `OC[C@H]1CC[C@]2(CC1)CN(Cc1ccccn1)Cc1ccccc1O2`, the Percent Effect was 0.104%.
`Cc1nc(C)n(CC2CCCN2CC(=O)NCCc2ccccc2)n1` (stereo not given) was tested, and the Percent Effect was -7.16%.
`Cc1nc(NC2CCCC2)cc(C2CCN2C(=O)c2ccccc2)n1` (stereo not given) gave a Percent Effect of -4.99%.
In the case of `O=C(CCn1cnnc1)N1CCCC(c2ncc[nH]2)C1` (stereo not given), the Percent Effect is reported as 5.32%.
`CCOC(=O)C1CCN(Cc2csc(C(C)(C)C)n2)CC1` gave a Percent Effect of -9.34%.
Compound `Cc1ccccc1CNc1nc(O)cc(C2CC(=O)N(C)C2)n1` (stereo not given) has a Percent Effect of -2.9%.
`CC(C)(C)N1CCCN(C(=O)c2csc(S(N)(=O)=O)c2)CC1` gave a Percent Effect of -2.95%.
`COc1c(C)cnc(CN2CCCCC2Cn2nc(C)nc2C)c1C` (stereo not given) showed a Percent Effect of -2.54%.
`Cc1ccc(NC(C)C(=O)NCc2cccs2)cc1C` (stereo not given) was tested, and the Percent Effect was 3.13%.
With `Cc1[nH]ncc1C(=O)N1CCN(CC(O)C(C)(C)C)CC1` (stereo not given) the Percent Effect was 0.878%.
Compound `CCc1nc(CNCC2CCCN2c2cc(NC)ncn2)cs1` (stereo not given) has a Percent Effect of -0.456%.
Compound `COc1ccc(CN2CC[C@H]3[C@H]2CCN3C(=O)c2cnn(C)c2)cc1` has a Percent Effect of -0.229%.
`Cn1cccc1C(=O)N1CCc2ncc(Cn3cccn3)n2CC1` showed a Percent Effect of -0.291%.
For `COc1ccc(CC(=O)N2C[C@@H]3COC[C@]3(CN(C)C)C2)cc1`, the Percent Effect was -5.29%.
With `Cn1cnnc1CNC(=O)Nc1cc(C(F)(F)F)c[nH]c1=O` the Percent Effect was 1.79%.
With `COc1cc(/C=C/c2ncc(C(=O)O)s2)cc(Cl)c1O` the Percent Effect was -0.0437%.
`COc1c(CNCc2ccc(N(C)C)nc2)c(C(C)C)nn1C` was tested, and the Percent Effect was 0.0333%.
`CCC(=O)NC1CCN(c2cccc(CC)c2)CC1` showed a Percent Effect of 1.79%.
In the case of `CCCS(=O)(=O)N1CCC2(CN(c3cnn(C)c3)C(=O)CN2C)C1` (stereo not given), the Percent Effect is reported as -0.662%.
Work on `Fc1cnc(N2CCC3(COCc4cnc(NCC5CC5)nc43)C2)nc1` (stereo not given) yielded a Percent Effect of 1.39%.

These compounds were tested against Shiga toxin 2 (Escherichia coli O157:H7) (UniProt P09385+P09386) (assay: E. coli 0.157:H7 Shiga Toxin SOP - stx2 screening assay). Details: 30 µM.
Assay type: functional
Parameters: scale not given: direction of the effect not stated beside the values
In the case of `Cc1ccc(CN(C)CC(=O)NC2(C)CCS(=O)(=O)C2)cc1` (stereo not given), the Percent Effect is reported as -25.3%.
Work on `CCC(C)NC(=O)N1CCCn2cnc(CO)c2C1` (stereo not given) yielded a Percent Effect of -0.62%.
For `CN1CCN(c2cc(CNC(=O)c3ccc(=O)n(C)c3)ccn2)CC1`, the Percent Effect was -0.684%.
In the case of `COCCN1C[C@@H]2CN(c3ncccn3)C[C@@H]2C1=O`, the Percent Effect is reported as -15.3%.
Work on `c1cnnc(N2CCCC(NCc3nc(C4CC4)no3)C2)c1` (stereo not given) yielded a Percent Effect of -18.7%.
For `CCn1ccnc1-c1nc2cc(S(=O)(=O)N3CCCC3)ccc2n1C`, the Percent Effect was -15.7%.
With `O=C(c1ccnnc1)N1C[C@H](Oc2cccnc2)[C@H]2OCCC[C@H]21` the Percent Effect was 3.62%.
`O=C(CCN1CCCC1c1cccs1)N1CCc2sccc2C1` (stereo not given) showed a Percent Effect of 1.91%.
`CCc1ncc2c(n1)CN(Cc1nc(C)c(C)o1)CC2` showed a Percent Effect of -23.6%.
Compound `Cc1nc(C)n(C2CCCN(C(=O)c3csnn3)C2)n1` (stereo not given) has a Percent Effect of 18.7%.
With `O=C(CCc1cccs1)N1CCC(Nc2cccnn2)CC1` the Percent Effect was -26.6%.
For `Cc1nc(N2CCCC2)nc2c1CCN(Cc1ccco1)CC2`, the Percent Effect was -55.7%.
`Cc1ccc(CNC(=O)CN2CCN(CC(O)c3ccco3)CC2)cc1` (stereo not given) was tested, and the Percent Effect was -10.6%.
With `CN(CCCc1cnn(C)c1)C(=O)C1CCOC1` (stereo not given) the Percent Effect was -36.5%.
`Cn1c(C(F)(F)F)nn(CCNC(=O)CSCc2ccccc2)c1=O` was tested, and the Percent Effect was 4.5%.
`Cc1noc(Cl)c1CC(=O)N1CCCC(n2cccn2)C1` (stereo not given) was tested, and the Percent Effect was 32.6%.
With `CSCCCN1CCCC1c1noc(C)n1` (stereo not given) the Percent Effect was 11.3%.
In the case of `Cc1cc(CN2CCN(C(=O)NC(C)Cn3ccnc3)CC2)no1` (stereo not given), the Percent Effect is reported as 21%.
`CC(=O)c1cccc(OCCCC(=O)N(C)Cc2cccc(O)c2)c1` showed a Percent Effect of -20.2%.
With `COCCNC(=O)[C@H]1CN(Cc2nccs2)C[C@H]2OCC[C@@H]12` the Percent Effect was 1.98%.
`OC[C@H]1CC[C@]2(CC1)CN(Cc1ccccn1)Cc1ccccc1O2` was tested, and the Percent Effect was 2.28%.
`Cc1nc(C)n(CC2CCCN2CC(=O)NCCc2ccccc2)n1` (stereo not given) gave a Percent Effect of -6.86%.
`Cc1nc(NC2CCCC2)cc(C2CCN2C(=O)c2ccccc2)n1` (stereo not given) showed a Percent Effect of -18.1%.
In the case of `O=C(CCn1cnnc1)N1CCCC(c2ncc[nH]2)C1` (stereo not given), the Percent Effect is reported as -29.4%.
For `CCOC(=O)C1CCN(Cc2csc(C(C)(C)C)n2)CC1`, the Percent Effect was -1.05%.
`Cc1ccccc1CNc1nc(O)cc(C2CC(=O)N(C)C2)n1` (stereo not given) was tested, and the Percent Effect was 0.153%.
For `CC(C)(C)N1CCCN(C(=O)c2csc(S(N)(=O)=O)c2)CC1`, the Percent Effect was -17.3%.
In the case of `COc1c(C)cnc(CN2CCCCC2Cn2nc(C)nc2C)c1C` (stereo not given), the Percent Effect is reported as -21.3%.
`Cc1ccc(NC(C)C(=O)NCc2cccs2)cc1C` (stereo not given) gave a Percent Effect of -30.8%.
`Cc1[nH]ncc1C(=O)N1CCN(CC(O)C(C)(C)C)CC1` (stereo not given) gave a Percent Effect of 0.313%.
In the case of `CCc1nc(CNCC2CCCN2c2cc(NC)ncn2)cs1` (stereo not given), the Percent Effect is reported as -5.66%.
`COc1ccc(CN2CC[C@H]3[C@H]2CCN3C(=O)c2cnn(C)c2)cc1` gave a Percent Effect of -7.37%.
`Cn1cccc1C(=O)N1CCc2ncc(Cn3cccn3)n2CC1` was tested, and the Percent Effect was -19.1%.
Work on `COc1ccc(CC(=O)N2C[C@@H]3COC[C@]3(CN(C)C)C2)cc1` yielded a Percent Effect of -4.41%.
`Cn1cnnc1CNC(=O)Nc1cc(C(F)(F)F)c[nH]c1=O` gave a Percent Effect of 27.2%.
In the case of `COc1cc(/C=C/c2ncc(C(=O)O)s2)cc(Cl)c1O`, the Percent Effect is reported as -52.2%.
In the case of `COc1c(CNCc2ccc(N(C)C)nc2)c(C(C)C)nn1C`, the Percent Effect is reported as 14%.
Work on `CCC(=O)NC1CCN(c2cccc(CC)c2)CC1` yielded a Percent Effect of 5.5%.
`CCCS(=O)(=O)N1CCC2(CN(c3cnn(C)c3)C(=O)CN2C)C1` (stereo not given) showed a Percent Effect of -13.9%.
`Fc1cnc(N2CCC3(COCc4cnc(NCC5CC5)nc43)C2)nc1` (stereo not given) showed a Percent Effect of 2.48%.
